HEK293 tox: cytotoxic in the GLP-1 receptor inverse agonist counter-screen; actives 0.13% (n = 410,000); Potency, µM (series often up to 38.3 µM), for inactives: at the highest dose activity change, negative = inhibition, usual class: inhibitors; AID 624418; HEK293 cAMP-luciferase reporter cells, luminescence, 24 h;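 note: loss of luciferase light is scored as toxicity; % is set by controls: 0 for no effect and ±100 for the full control effect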
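Cells in DMEM/10% Nu serum/1% pen-strep, 1536-well format. Pre-incubated 12 h, dosed with 23 nL compound, incubated a further 24 h. Luciferase detection, 12 min at room temp, luminescence.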
GLP-1R inv ag: acts as inverse agonist at human GLP-1 receptor | actives 1.6% (n = 410,000) | Potency, µM (highest dose often 38.3 µM), inactives show at the highest dose activity change, negative = inhibition, usual class: inhibitors | P43220 | HEK293 GLP-1R CRE-luciferase, luminescence, 24 h; GLP-1R form is constitutively active | AID 624417; note: % is set by controls: 0 for no effect and ±100 for the full control effect; nearly all actives have a fitted effect of over 55% in size
Target sequence (P43220 whole entry, looked up): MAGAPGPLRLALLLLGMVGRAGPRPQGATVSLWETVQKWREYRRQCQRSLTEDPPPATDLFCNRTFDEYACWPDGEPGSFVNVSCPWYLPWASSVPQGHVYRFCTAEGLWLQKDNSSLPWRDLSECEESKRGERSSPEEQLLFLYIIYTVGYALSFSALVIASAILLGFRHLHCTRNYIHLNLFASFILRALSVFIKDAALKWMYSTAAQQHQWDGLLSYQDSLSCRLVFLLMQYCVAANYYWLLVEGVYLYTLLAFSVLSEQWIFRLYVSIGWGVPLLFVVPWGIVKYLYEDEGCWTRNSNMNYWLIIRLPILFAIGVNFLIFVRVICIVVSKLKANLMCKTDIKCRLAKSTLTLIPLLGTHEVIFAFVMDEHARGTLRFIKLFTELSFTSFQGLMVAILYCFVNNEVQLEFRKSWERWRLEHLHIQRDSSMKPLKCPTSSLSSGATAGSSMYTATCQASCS
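Assay principle: reduced luminescence from a cAMP-responsive reporter in HEK293 cells co-expressing a constitutively active GLP-1R. Conditions: 24 hr compound incubation, 37 deg C, 5% CO2.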
PTHR1 agonist: PTHR1 (human) receptor agonism; HEK293 GP2 PTHR1 cells, GloSensor cAMP luminescence, 1 h; Potency, µM (doses to about 115 µM), for inactives: top-dose activation, hits mostly activators; actives 0.075% (n = 410,000); AID 743266; note: nearly all actives have a fitted effect of over 55% in size
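HEK-293-derived GP2 cells expressing PTHR1 and a GloSensor cAMP reporter, 3,000/well, plated overnight, given luciferin plus IBMX (each 0.5 mM as added) for 1 h at 37 °C, then compound for 1 h at 37 °C. Luminescence was read after 15 min at room temperature.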
GLP1R ag: agonists of human GLP-1 receptor; actives 0.007% (n = 380,000); AID 624172; P43220; HEK293 GLP-1R CRE-luciferase, luminescence, 4-6 h; cells express a hypersensitive GLP-1R form; Potency, µM (doses to about 45.6 µM), for inactives: at the highest dose activation, usual class: activators; note: % of control where 0% means no effect
* marks the source's active call; other numbers are inactive results; i = inactive; ? = inconclusive; . = no result shown; [ ] = dose if it differs, or a comment. A selection: hits, their analogues and other compounds. The true share with any hit is near 1.7%. Calls come from the whole dose curve; as a rule, active = well fitted curve in the direction sought with a large enough effect; inconclusive = small, poorly fitted or top-dose-only effect, or another doubt; inactive = no such curve, though single readings can be large; an effect the other way counts as inactive or inconclusive. Potency is the fitted concentration of half-maximal effect.

SMILES | HEK293 tox | GLP-1R inv ag | PTHR1 agonist | GLP1R ag
O=C(Nc1ccc(Cl)c(S(=O)(=O)N2CCOCC2)c1)c1ccccc1-c1ccc(C(F)(F)F)cc1 | 2% | 2.8µM* | i | 19%
COc1ccc(C(=O)N/N=C/c2ccc(OC)c(COc3ccc(F)cc3)c2)cc1 | 4% | 10µM* | i | -28%
CS(=O)(=O)c1ncc(Cl)c(C(=O)N(Cc2ccc(Cl)cc2)Cc2ccco2)n1 | ? | 8.9µM* | -4% | .
Cc1cc(C)c(S(=O)(=O)c2ccccc2C)c(SCC(C)C)n1 | 3% | ? | -5%[57.5 µM] | 1%
O=C1CC(N2CCN(c3ccccn3)CC2)C(=O)N1CC(c1ccccc1)c1ccccc1 (configuration not stated) | 0% | 13µM* | ? | -1%
CCOC(=O)N1CCN(S(=O)(=O)c2ccc(C(=O)N(CCCN(C)C)c3nc4ccc(OC)cc4s3)cc2)CC1 | -5% | ? | -28% | -2%
Cc1noc(C)c1-c1ccc(C(=O)Nc2ccc(C(C)C)cc2)c2occc12 | -7% | 4.5µM* | -41% | 0%
CCCCCC(=O)N1C[C@H](O)[C@@H](n2cc(-c3ccc(F)cc3)nn2)C[C@@H]1c1ccc(OC)cc1 | -24% | 11µM* | -21% | 5%
CCNc1nc(C23CC4CC(CC(C4)C2)C3)cs1 | -28% | 2.8µM* | -77% | 5%
CC1(C)SC2C(NC(=O)C(c3ccccc3)S(=O)(=O)O)C(=O)N2C1C(=O)O (configuration not stated) | . | . | . | -2%
COc1ccc(S(=O)(=O)N2CCCc3ccccc32)cc1[N+](=O)[O-] | -13% | 11µM* | -10% | 22%
COc1ccc(NC(=O)CN(C)CC(=O)Nc2cccc(F)c2)cc1Cl | -14% | 10µM* | -13% | 22%
Cc1cncc(C(=O)O)[n+]1[O-] | . | . | . | -7%
Cc1ccc(Cn2cc(CCC(=O)NCC(C)c3ccccc3)c3ccccc32)cc1 (configuration not stated) | 4% | ? | -36% | .
O=C(Cn1ncc(Cl)c(Cl)c1=O)N1CCN(Cc2ccccc2)CC1 | ? | ? | -23% | -13%
CCN1C(=O)[C@H]2[C@@H](c3ccc(OC)cc3)N[C@]3(CCCN(Cc4ccc(C(F)(F)F)cc4)C3=O)[C@H]2C1=O | 0% | 0% | -25% | 0%
O=C(Cn1ccc2cc(S(=O)(=O)N3CCCCCC3)ccc21)NCc1ccccc1Cl | 0% | ? | -12% | .
CCC1CCc2sc(C(=O)N(C)CC(=O)Nc3ccc(OC)cc3)cc2C1 (configuration not stated) | -5% | 10µM* | i | 14%
CN(C)CCNc1ccc(CO)c2oc3ccc(O)cc3c(=O)c12 | ? | 10µM* | -19% | -30%
CCCCCCCN(CC)CCCC(O)c1ccc(NS(C)(=O)=O)cc1 (configuration not stated) | . | . | . | 8%
O=C(Cc1ccccc1)Nc1ccccc1Sc1ccccc1 | 31% | 11µM* | -30% | 3%
Cc1cccc(C(=O)Nc2c(C(=O)NCc3ccc(Cl)cc3)sc3nc(C)cc(C)c23)c1 | -9% | -14% | ? | .
Cc1ccc(C)c(NC(=O)C(Cc2ccccc2)n2cccc2)c1 (configuration not stated) | -8% | 10µM* | i | .
Cc1oc(-c2ccccc2)nc1Cn1c(=O)cc(-c2ccccc2)c2c(C)nn(C)c21 | 8% | 1% | -7% | .
COc1cccc(-c2nc(CS(=O)CC(=O)N3CCN(c4cccc(C(F)(F)F)c4)CC3)c(C)o2)c1 (configuration not stated) | -17% | ? | -36% | .
SMILES | HEK293 tox | GLP-1R inv ag | PTHR1 agonist | GLP1R ag
O=C(Oc1cccc2cccnc12)c1ccc(Br)o1 | -26% | -13% | i | 5%
Cc1nn(Cc2ccc(Cl)cc2Cl)c(C)c1NC(=O)c1ccc(COc2cc(Cl)ccc2Cl)o1 | -12% | ? | -23% | 2%
CCCCOc1ccc(/C=N/NC(=O)c2csc(C)c2C)cc1 | -1% | ? | -15%[57.5 µM] | -11%
COC(=O)c1ccc(NC(=O)CCc2c(C)nc3c(c(C)nn3C(C)(C)C)c2C)cc1 | 1% | -5% | -36% | -1%
COC(=O)/C=C1\OCc2cc(OC)c(OCc3ccccc3)cc21 | 10% | 3% | -8% | .
O=C(Nc1ccc(F)cc1)Nc1ccc(N2CCCC2)c(S(=O)(=O)Nc2ccccc2Cl)c1 | -6% | ? | -32% | -9%
CCC1SC2=NC(C)=C(C(=O)OCCOC)C(/C=C/c3ccccc3OC)N2C1=O (configuration not stated) | -7% | ? | -3%[57.5 µM] | -1%
COc1cc(NC(=O)NCCN2CCN(c3ccc(Cl)cc3)CC2)ccc1C | -8% | ? | -4% | 0%
Cc1cccc(NNC(=S)Nc2c(C)cccc2C)c1 | ? | 3.2µM* | i | 9%
CCOC(=O)c1ccc(Nc2nc3nonc3nc2Nc2cccc(C)c2C)cc1 | ? | 2.8µM* | -35% | .
CC(Sc1nc2c(c(=O)[nH]1)CCCC2)C(=O)Nc1cc(C(F)(F)F)ccc1Cl (configuration not stated) | -4% | -9% | -4% | .
CCC1=NN(C(=O)c2ccc(Cl)cc2)C(O)(c2ccc(C)cc2)C1 (configuration not stated) | ? | 2.8µM* | -19% | 8%
C1=CC2=NC34CCCCC3CC3=C(CCCC3)N4C2=CC1=NC1CCCCC1 (configuration not stated) | ? | 10µM* | -4% | -6%
Cc1cccc(OC(C)C(=O)Nc2cc(S(=O)(=O)N3CCCCC3)ccc2C)c1 (configuration not stated) | 0% | ? | -12% | 3%
CCOC(=O)CCC(=O)Nc1ccc(S(=O)(=O)N2CCc3ccccc32)cc1 | 7% | 9% | -46% | -3%
Cc1cc(C)n(-c2nc(NCC3CCCO3)c3c4c(sc3n2)COC(C)(C)C4)n1 (configuration not stated) | 3.2µM* | ? | -8%[57.5 µM] | 1%
Cc1[nH]n2c(=O)cc(C(C)(C)C)nc2c1-c1ccccc1 | ? | 3.5µM* | -10% | -12%
CC(=O)Nc1cccc(NC(=O)CSc2nccn2C2CCCC2)c1 | 3% | -1% | -10% | .
COCCC(=O)N1CCC(Oc2ccc(C(=O)NC(C)CCn3cccn3)cc2)CC1 (configuration not stated) | 4% | -10% | -18% | -5%
Cc1sc(NC(=O)c2ccco2)c(C(c2ccc(F)cc2)N2CCN(C)CC2)c1C (configuration not stated) | ? | 7.1µM* | i | 0%
CCOc1ccccc1CN1CCc2nc(N3CCN(c4ccccc4F)CC3)ncc2C1 | 2% | 10µM* | -13% | .
COc1cccc(C(=O)C2CCCN(Cc3cn[nH]c3C3CCCCC3)C2)c1 (configuration not stated) | -7% | 10µM* | -5% | 14%
COC(=O)C1=C(C)N=C2SC(C#N)=C(N)N2C1c1cc(OC)c(OC)c(OC)c1 (configuration not stated) | 37% | -13% | i | 27%
